Bioassay records: PubChem BioAssay, National Center for Advancing Translational Sciences (NCATS)
Rows were chosen to be rich in hits. Some 2.6% of all compounds tested hit in one or more screens of this group.
Cruzain noTriton: cruzain (T. cruzi) inhibition without detergent. P25779. purified cruzain, Z-FR-AMC fluorescence, no detergent. Potency, µM, usual class: inhibitors. 2.3% of 200,000 active; further: nearly all actives have a fitted effect of over 40% in size
Target sequence (P25779 123-467 limits assumed): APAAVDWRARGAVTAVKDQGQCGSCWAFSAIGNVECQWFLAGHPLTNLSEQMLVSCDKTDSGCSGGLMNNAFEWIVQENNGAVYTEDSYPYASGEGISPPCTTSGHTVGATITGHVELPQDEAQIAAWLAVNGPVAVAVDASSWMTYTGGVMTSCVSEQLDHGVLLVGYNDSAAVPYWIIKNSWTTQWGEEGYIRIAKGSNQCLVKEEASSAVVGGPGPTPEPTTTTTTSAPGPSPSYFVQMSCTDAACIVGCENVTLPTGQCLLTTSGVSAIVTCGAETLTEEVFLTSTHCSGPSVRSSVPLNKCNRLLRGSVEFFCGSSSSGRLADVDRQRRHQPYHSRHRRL
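Purified cruzain at 1.5 nM, pre-incubated 15 min with compound at room temperature in 100 mM sodium acetate pH 5.5, 5 mM DTT, 0.00005% Triton X-100. Reaction started with 2 uM Z-FR-AMC; AMC fluorescence increase over 60 s gives rate.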
Cruzain inh Det: cruzain (T. cruzi) inhibition with detergent; P25779; purified cruzain, Z-FR-AMC fluorescence, 0.01% Triton; Potency, µM, most hits filed as inhibitors; 0.43% of 200,000 active; further: nearly all actives have a fitted effect of over 40% in size
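15 min RT preincubation of 1.5 nM cruzain with compound, then 2 uM Z-FR-AMC added; kinetic AMC fluorescence, 60 s delta. Triton X-100 0.01%, pH 5.5.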
Hits are given with their value; - = inactive; ? = inconclusive. The call rests on the fitted dose curve; in most records, active means well fitted curve in the direction sought with a large enough effect; inconclusive means small, poorly fitted or top-dose-only effect, or another doubt; inactive means no such curve, though single readings can be large; an effect the other way counts as inactive or inconclusive.

SMILES | Cruzain noTriton | Cruzain inh Det
Cc1ccccc1-c1ccc(C(=O)NCc2ccccc2)o1 | - | -
O=C(Nc1ccc(Cl)c(C(F)(F)F)c1)C(Cc1ccccc1)NS(=O)(=O)c1cccc2nsnc12 (stereo unspecified) | 20µM | -
CC(=O)c1ccc(-c2ccc(-c3cc(=O)oc4c(C(C)C)ccc(C)c34)cc2)cc1 | 8.9µM | -
Cc1ccc(OCCCN(C)C)c(Br)c1 | - | -
Cc1cccc(NC(=O)CSc2nnc(-c3ccco3)c(-c3ccco3)n2)c1C | 7.9µM | 28µM
Cc1ccc(CN2CCC(CNC(=O)c3cc4ccc5cccnc5c4[nH]3)CC2)cc1 | - | -
C/C(=N\NC(=O)c1ccc(CN(C)S(=O)(=O)c2ccc(C)cc2)cc1)c1ccc(OC(F)F)cc1 | - | -
C(=C\c1ccccc1)/C=N/Nc1nc(N2CCCCC2)nc(N2CCCCC2)n1 | 4µM | -
CN(N=O)c1ccc(/C=C\c2ccnc3ccccc23)cc1 | - | -
O=C(Nc1ccc(NC(=O)C23CC4CC(CC(C4)C2)C3)cc1)c1cc(F)c(F)cc1Cl | 25.1µM | -
COc1cc(OC)c2c(-c3cccc(-c4ccc(N(C)C)cc4)c3)cc(=O)oc2c1 | 32µM | -
COc1cc2nc(Nc3cccc(F)c3)nc(N)c2cc1OC | - | -
N#Cc1c(C(F)(F)F)cc(-c2cccs2)nc1SCC(=O)Nc1cccc(C(F)(F)F)c1 | - | -
Cc1ccc2c(=O)cc(C(=O)Nc3ccc(S(=O)(=O)Nc4nc(C)cc(C)n4)cc3)oc2c1 | - | -
O=C(Nc1ccc(C(=O)N2CCN(c3ccc(Cl)cc3)CC2)cc1)c1nsc2ccccc12 | - | -
COc1ccc(NC(=O)c2ccc(CNc3c(NC4CCCCC4)c(=O)c3=O)cc2)c(OC)c1 | ? | -
Cc1ccc2nc(NC(=O)c3cc(=O)c4cc(Cl)ccc4o3)sc2c1 | - | -
COc1ccc(Cl)cc1N/C(N)=N/c1nc(CSc2ccc(C)cc2)cc(=O)[nH]1 | ? | -
c1ccc(Nc2nc(N3CCOCC3)nc(N3CCOCC3)n2)cc1 | - | -
CC1CCC(C(=O)NC(C(=O)OCC(=O)c2ccccc2)C(C)C)CC1 (stereo unspecified) | ? | 16µM
CCCCc1sc(-c2c(C#N)c(N)nc3c2CCCCC3)cc1[N+](=O)[O-] | - | -
CCOc1ccc(NC(=O)/C(C#N)=C\c2ccc(-c3ccc(Cl)cc3)o2)cc1 | - | -
CCCCCCC(=O)N(O)C1CC(=O)N(c2ccc(Br)cc2)C1=O (stereo unspecified) | 10µM | -
C=CCOc1cccc(/C=N/NC(=O)CN(c2cc(Cl)ccc2OC)S(=O)(=O)c2ccc(C)c([N+](=O)[O-])c2)c1 | ? | -
COc1cc(C(=O)N2CCc3c([nH]c4ccccc34)C2c2ccccc2)cc(OC)c1OC (stereo unspecified) | ? | -
SMILES | Cruzain noTriton | Cruzain inh Det
CN1C(=O)/C(=C\c2cc(N=Nc3ccccc3)ccc2O)SC1=S | 25.1µM | -
Cc1cccc(C)c1NC(=O)CCCN1C(=O)CCn2nc(-c3cn(C)c4ccccc34)cc21 | ? | -
CCn1cc(C(=O)NCc2ccccc2Cl)c(=O)c2cc(S(=O)(=O)N3CCCCC3)ccc21 | - | -
O=S(=O)(c1ccccc1)N1CCN(c2nc(-c3cccs3)nc3ccccc23)CC1 | 16µM | -
COc1cccc(CN2c3ccccc3-c3nc(SCC(=O)Nc4ccccc4Cl)ncc3S2(=O)=O)c1 | 16µM | -
COc1ccc(CC(=O)Nc2cccc(-c3csc(C)n3)c2)cc1 | - | -
c1ccc(C2CC(c3ccccc3)n3c(nc4ccccc43)N2)cc1 (stereo unspecified) | 13µM | -
Cc1ccc(OCc2nnc(SCC(=O)Nc3ccccc3C(C)C)o2)cc1 | - | -
COc1ccc(/C=N/Nc2nnc(-c3ncc[nH]3)c3ccccc23)cc1 | - | -
CC(C)c1ccc(CN(Cc2ccco2)c2cnc(S(C)(=O)=O)nc2C(=O)Nc2ccc(F)cc2)cc1 | 16µM | -
COc1ccc(C(=O)NCC(c2cccs2)S(=O)(=O)c2ccc(F)c(C)c2)cc1 (stereo unspecified) | - | -
COCCn1c(-c2ccco2)nc2nc3ccccc3nc21 | - | 28µM
CCc1ccc(S(=O)(=O)c2cnc3ccc(OC)cc3c2N2CCCC(C)C2)cc1 (stereo unspecified) | - | -
CCOc1ccc(Br)cc1C1C(C(=O)OC)=C(C)NC2=C1C(=O)c1ccccc12 (stereo unspecified) | - | -
O=C(NCCc1ccccc1Cl)c1cc2ccccn2n1 | - | -
O=C(CSc1ccc2ccccc2c1)Nc1nc2ccccc2[nH]1 | 16µM | -
N#Cc1c(NC(=O)CCN2C(=O)c3ccccc3C2=O)oc(-c2ccccc2)c1-c1ccccc1 | ? | -
CCOc1cc2sc(N3CCC(C(=O)Nc4ccc(C)cc4)CC3)nc2cc1Br | - | -
O=C(CS(=O)(=O)c1cccc2nsnc12)N1CCN(c2ccccc2)CC1 | - | -
Cc1ccc(Nc2sc(C(=O)c3ccccc3)c(N)c2C(N)=O)cc1 | - | -
Cc1ccc2c(c1)N(CCCC(=O)Nc1cccc(C(F)(F)F)c1)C(=O)CO2 | - | -
COC(=O)CCNC(=O)N1CCN(c2nnc(C)c3c(C)n(-c4ccc(Cl)cc4)nc23)CC1 | - | -
COc1ccc(-c2nc(SCC(=O)Nc3cccc(C(C)=O)c3)n[nH]2)cc1 | - | -
CC1(C)C2([N+](=O)[O-])CN3CC1([N+](=O)[O-])CN(C2)C31CCCC1 | - | -
Cc1ccc(SC/C(O)=C(\C#N)c2nc3ccccc3s2)cc1 | 25.1µM | -
SMILES | Cruzain noTriton | Cruzain inh Det
COc1ccc(-c2noc(-c3ccc(NC(C)c4ccccc4)c([N+](=O)[O-])c3)n2)cc1OC (stereo unspecified) | 12.6µM | -
O=C(Nc1ccccc1C(F)(F)F)Nc1cccc2ccccc12 | 25µM | -
O=C(CN1C(=O)CCc2cc(S(=O)(=O)N3CCOCC3)ccc21)Nc1cccc(C(F)(F)F)c1 | ? | -
COc1ccc2nc(-c3ccco3)c(-c3ccco3)nc2c1 | 4µM | 11µM
COc1cccc(Nc2ncc3ncc(=O)n(Cc4cccs4)c3n2)c1 | - | -
O=C(Nc1ccc(OC(=O)c2ccccc2)c(-c2nc3ccccc3s2)c1)c1ccccc1 | 7.9µM | -
COc1ccc(-c2noc(CSc3nc4ccccc4c(=O)n3-c3ccccc3)n2)cc1OC | - | -
CN(C)S(=O)(=O)c1cccc(NC(=O)COC(=O)c2ccc(Br)o2)c1 | - | -
COc1ccc(OCC(=O)Nc2cc(-c3nc4ccccc4o3)ccc2Cl)cc1 | - | -
FC(F)(F)c1cccc(-c2ccc(-c3csnn3)o2)c1 | - | -
CCn1c(C)c(C)c2cc(C(=O)NCC(C)c3ccccc3)ccc21 (stereo unspecified) | - | -
CN(C)c1ccc(-c2nnn(CC(=O)N3c4ccccc4CCc4ccccc43)n2)cc1 | 32µM | -
